Several values for one entry are separate records, joined by “and”; a condition that tells them apart may be missing. Equal values may be shown once. Records with an inconclusive call do not appear. Some structures have more than one record in an assay (separate samples or runs), and their calls can disagree. Activity calls are given as the source filed them. Unless noted, the call rests on the fitted dose curve; in most records, active means well fitted curve in the direction sought with a large enough effect in the repeat runs; inconclusive means weak or mixed curves; inactive means no such curve, though single readings can be large; an effect the other way counts as inactive or inconclusive.

Assay [1] is described as follows: qHTS assay to identify aromatase inhibitors - cell viability counter screen (AID 743084;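 further: cells stimulated with testosterone during compound exposure; nearly all actives have a fitted effect of over 55% in size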; further: potency means the concentration at half of the fitted maximal effect). (In general: Quantitative high-throughput screening tests each substance at several concentrations.)
The target of assay [2] is Aryl hydrocarbon receptor (Homo sapiens) (UniProt P35869). Kind of assay: qHTS assay to identify small molecule that activate the aryl hydrocarbon receptor (AhR) signaling pathway (AID 743085).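 Further: HG2L7.5c1 human HepG2 liver cells with stably integrated DRE-driven firefly reporter; series mostly up to about 70 µM; nearly all actives have a fitted effect of over 15% in size.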 An outline of the steps:
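HepG2 cells stably carrying a 20-DRE firefly luciferase reporter (HG2L7.5c1) treated with compound for 24 hr at 37C. Luciferase read by ONE-Glo luminescence, with CellTiter-Fluor viability read first.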

The nature of assay [3]: qHTS assay to identify small molecule that activate the aryl hydrocarbon receptor (AhR) signaling pathway - cell viability counter screen (AID 743086). Further: nearly all actives have a fitted effect of over 45% in size. Further: potency means the concentration at half of the fitted maximal effect. The gist of the method:
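HepG2-AhR-luc (HG2L7.5c1) cells, 4000/well, were preincubated 5 h at 37C, exposed to compound in qHTS format for 24 hr at 37C, then given CellTiter-Fluor for 30 min; viability was read as fluorescence in the reporter wells.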

Assay [4] deals with Peroxisome proliferator-activated receptor gamma (Homo sapiens) (UniProt P37231). The assay is described as follows: qHTS assay to identify small molecule agonists of the peroxisome proliferator-activated receptor gamma (PPARg) signaling pathway (AID 743094; active means well fitted activation curve with a large enough effect in the signal ratio in the repeat runs, not every such curve was filed as active; the % refers to the signal ratio). An outline of the steps:
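Stably transfected HEK293H cells (GeneBLAzer PPARg UAS-bla) were incubated with test substances for 17 h at 37C after a 5 h pre-incubation; beta-lactamase activity was then detected by FRET substrate fluorescence.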

Assay [5] can be described thus: qHTS assay to identify small molecule antagonists of the peroxisome proliferator-activated receptor gamma (PPARg) signaling pathway - cell viability counter screen (AID 743194). Further: nearly all actives have a fitted effect of over 55% in size. An outline of the steps:
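PPARg-UAS-bla HEK293H cells were plated, rested 5 h at 37 C, then treated with compounds plus rosiglitazone (50 nM final) for 17 h at 37 C; viability was then read by CellTiter-Glo luminescence after 30 min at room temperature.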

Assay [6] is described as follows: qHTS assay for small molecule agonists of the antioxidant response element (ARE) signaling pathway (AID 743202; active means well fitted activation curve with a large enough effect in the signal ratio in the repeat runs, not every such curve was filed as active; the % refers to the signal ratio). The gist of the method:
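Read-out: LiveBLAzer B/G FRET substrate fluorescence after 2 h at room temperature, following 16 h compound treatment at 37 C of HepG2 cells carrying an ARE-driven beta-lactamase reporter.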

The nature of assay [7]: qHTS assay for small molecule agonists of the antioxidant response element (ARE) signaling pathway - cell viability counter screen (AID 743203; calls by dose curve; further: nearly all actives have a fitted effect of over 55% in size). An outline of the steps:
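Cells (ARE-bla HepG2, 2,000/well) receive DMSO-dissolved compounds after a 5 hrs rest. Plates incubate 16 hrs at 37C/5% CO2. CellTiter-Glo luminescence is then recorded after 30 min at room temperature.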

The nature of assay [8]: qHTS assay for small molecule activators of the heat shock response signaling pathway - cell viability counter screen (AID 743209). Further: nearly all actives have a fitted effect of over 50% in size. An outline of the steps:
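Quantitative HTS format, Tox21 10K library. HeLa cells carrying an HSE-driven beta-lactamase reporter were treated 5 h at 37 C, then assessed for viability by CellTiter-Glo luminescence.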

Assay [9] in a line: qHTS assay to identify small molecule agonists of the peroxisome proliferator-activated receptor delta (PPARd) signaling pathway - cell viability counter screen (AID 743211). Further: nearly all actives have a fitted effect of over 55% in size. The gist of the method: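 PPARd-bla HEK293H cells (3000/well) were pre-incubated 5 h at 37 C, then exposed to compound for 17 h at 37 C. After 2 h with LiveBLAzer substrate, CellTiter-Glo was added to the same wells; luminescence read after 30 min at room temperature.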

The target of assay [10] is Peroxisome proliferator-activated receptor delta (Homo sapiens) (UniProt Q03181). The assay is described as follows: qHTS assay to identify small molecule agonists of the peroxisome proliferator-activated receptor delta (PPARd) signaling pathway (AID 743212; calls by dose curve). The gist of the method: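 GeneBLAzer PPARd UAS-bla HEK293H cells (beta-lactamase reporter under UAS control), plated and rested 5 h at 37 C, then exposed to compounds in DMSO at 37 C; LiveBLAzer B/G FRET substrate added, 2 h room temperature, fluorescence read.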
Chain of Peroxisome proliferator-activated receptor delta (Homo sapiens) (Q03181 whole entry, looked up): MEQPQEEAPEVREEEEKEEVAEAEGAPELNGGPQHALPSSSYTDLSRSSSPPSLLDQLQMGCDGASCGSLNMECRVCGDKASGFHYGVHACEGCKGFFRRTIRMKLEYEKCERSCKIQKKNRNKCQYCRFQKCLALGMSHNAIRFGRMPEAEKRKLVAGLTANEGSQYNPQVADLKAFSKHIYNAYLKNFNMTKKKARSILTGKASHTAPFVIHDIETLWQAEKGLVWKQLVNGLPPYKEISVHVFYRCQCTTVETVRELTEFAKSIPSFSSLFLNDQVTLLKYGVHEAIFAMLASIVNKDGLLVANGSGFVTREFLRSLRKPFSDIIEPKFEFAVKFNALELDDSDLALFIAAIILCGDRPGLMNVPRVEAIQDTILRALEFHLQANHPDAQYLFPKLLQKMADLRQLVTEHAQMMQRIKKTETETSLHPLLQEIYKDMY

Assay [11] can be described thus: qHTS assay to identify small molecule antagonists of the peroxisome proliferator-activated receptor delta (PPARd) signaling pathway - cell viability counter screen (AID 743213). Further: nearly all actives have a fitted effect of over 50% in size. The gist of the method:
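In this counter screen, HEK293H cells carrying a UAS-beta-lactamase reporter are co-treated with test compounds and 300 nM L165041 (final) for 17 h at 37 C; cell viability is quantified by CellTiter-Glo luminescence.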

Assay [12] concerns the target Peroxisome proliferator-activated receptor delta (Homo sapiens) (UniProt Q03181). The assay is described as follows: qHTS assay to identify small molecule antagonists of the peroxisome proliferator-activated receptor delta (PPARd) signaling pathway (AID 743215; active means well fitted inhibition curve with a large enough effect in the signal ratio in the repeat runs, not every such curve was filed as active; the % refers to the signal ratio;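 further: cells stimulated with agonist L165041 at 300 nM final during compound exposure; series mostly up to about 62 µM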). The gist of the method:
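Antagonist-mode beta-lactamase reporter screen: HEK293H cells with UAS-bla under PPARd control, stimulated by 300 nM L165041 (final) alongside test compound for 17 h at 37 C, then FRET fluorescence after 2 h substrate incubation.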

Assay [13] can be described thus: qHTS assay to identify small molecule agonists of the farnesoid-X-receptor (FXR) signaling pathway - cell viability counter screen (AID 743218). Further: nearly all actives have a fitted effect of over 45% in size. The gist of the method:
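In GeneBLAzer FXR-UAS-bla HEK 293T cells, compounds act for 16 h at 37 C. Cell viability is then scored in the reporter wells by CellTiter-Glo, 30 min at RT, luminescence.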

Assay [14] addresses Bile acid receptor (Homo sapiens) (UniProt Q96RI1). The assay is described as follows: qHTS assay to identify small molecule agonists of the farnesoid-X-receptor (FXR) signaling pathway (AID 743220; active means well fitted activation curve with a large enough effect in the signal ratio in the repeat runs, not every such curve was filed as active; the % refers to the signal ratio). An outline of the steps: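 Beta-lactamase reporter under UAS control in GeneBLAzer FXR HEK 293T cells (5000/well) measured with LiveBLAzer FRET substrate after 2 h at room temperature. Compound exposure lasted 16 h at 37C.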

A short description of assay [15]: qHTS assay to identify small molecule antagonists of the farnesoid-X-receptor (FXR) signaling pathway - cell viability counter screen (AID 743221; active means well fitted cell-killing curve with a large enough effect in the repeat runs, not every such curve was filed as active; further: nearly all actives have a fitted effect of over 50% in size). The gist of the method:
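GeneBLAzer FXR-UAS-bla HEK 293T cells, compound plus chenodeoxycholic acid (50 uM final), 16 h at 37 C. CellTiter-Glo added to the same wells after the beta-lactamase read; luminescence read after 30 min at room temperature as viability.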

In assay [16] the target is Vitamin D3 receptor (Homo sapiens) (UniProt P11473). Kind of assay: qHTS assay to identify small molecule agonists of the vitamin D receptor (VDR) signaling pathway (AID 743222; calls by dose curve). The gist of the method: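 Agonist activity measured in VDR-bla reporter cells. Exposure 16 h, 37C, 5% CO2; detection by B/G FRET substrate, 2 h RT.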
Chain of Vitamin D3 receptor (Homo sapiens) (P11473 whole entry, looked up): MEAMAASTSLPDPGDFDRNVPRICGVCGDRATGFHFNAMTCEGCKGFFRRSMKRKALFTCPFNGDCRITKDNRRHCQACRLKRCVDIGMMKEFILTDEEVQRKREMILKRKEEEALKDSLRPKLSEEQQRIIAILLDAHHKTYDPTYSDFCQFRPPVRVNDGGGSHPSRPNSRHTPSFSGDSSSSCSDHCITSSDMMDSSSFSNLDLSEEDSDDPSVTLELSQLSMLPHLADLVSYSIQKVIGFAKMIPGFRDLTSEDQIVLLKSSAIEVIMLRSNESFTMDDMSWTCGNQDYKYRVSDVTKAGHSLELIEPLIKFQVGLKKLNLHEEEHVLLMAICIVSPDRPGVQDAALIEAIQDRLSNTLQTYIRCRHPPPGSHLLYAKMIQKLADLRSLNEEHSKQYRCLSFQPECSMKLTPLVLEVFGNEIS
For assay [17] the target is unchanged. Kind of assay: qHTS assay to identify small molecule antagonists of the vitamin D receptor (VDR) signaling pathway (AID 743223; active means well fitted inhibition curve with a large enough effect in the signal ratio in the repeat runs, not every such curve was filed as active; the % refers to the signal ratio). The gist of the method:
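VDR-bla cells were treated with compound plus 3 nM final 1alpha,25-dihydroxyvitamin D3 for 16 h at 37C. Beta-lactamase reporter read by B/G FRET substrate fluorescence after 2 h at room temperature. qHTS format.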

The nature of assay [18]: qHTS assay for small molecule activators of the heat shock response signaling pathway (AID 743210; active means well fitted activation curve with a large enough effect in the signal ratio in the repeat runs, with a control signal flat, not every such curve was filed as active; the % refers to the signal ratio; further: series mostly up to about 63 µM). The gist of the method: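 HSE-bla HeLa cells (beta-lactamase reporter under heat shock response elements) were exposed to compounds for 5 h at 37 C, then loaded with LiveBLAzer B/G FRET substrate for 2.5 h at room temperature before fluorescence reading.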
Assay [19] addresses Bile acid receptor (Homo sapiens) (UniProt Q96RI1). Kind of assay: qHTS assay to identify small molecule antagonists of the farnesoid-X-receptor (FXR) signaling pathway (AID 743217; active means well fitted inhibition curve with a large enough effect in the signal ratio in the repeat runs, not every such curve was filed as active; the % refers to the signal ratio). An outline of the steps: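 Beta-lactamase reporter under UAS control in HEK 293T cells; compound exposure 16 h at 37 °C in the presence of chenodeoxycholic acid (50 uM final); signal from B/G FRET substrate after 2 h at room temperature.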

Assay [20] concerns the target Peroxisome proliferator-activated receptor gamma (Homo sapiens) (UniProt P37231). Kind of assay: qHTS assay to identify small molecule antagonists of the peroxisome proliferator-activated receptor gamma (PPARg) signaling pathway (AID 743191; calls by dose curve; further: series mostly up to about 63 µM; nearly all actives have a fitted effect of over 30% in size). An outline of the steps:
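GeneBLAzer PPARg UAS-bla HEK293H cells carrying a UAS-driven beta-lactamase reporter were plated at 3000 cells/well, preincubated 5 h at 37C, then given compound for 17 h at 37C; LiveBLAzer B/G FRET substrate was read after 1 h at room temperature.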

Chain of Aryl hydrocarbon receptor (Homo sapiens) (P35869 whole entry, looked up): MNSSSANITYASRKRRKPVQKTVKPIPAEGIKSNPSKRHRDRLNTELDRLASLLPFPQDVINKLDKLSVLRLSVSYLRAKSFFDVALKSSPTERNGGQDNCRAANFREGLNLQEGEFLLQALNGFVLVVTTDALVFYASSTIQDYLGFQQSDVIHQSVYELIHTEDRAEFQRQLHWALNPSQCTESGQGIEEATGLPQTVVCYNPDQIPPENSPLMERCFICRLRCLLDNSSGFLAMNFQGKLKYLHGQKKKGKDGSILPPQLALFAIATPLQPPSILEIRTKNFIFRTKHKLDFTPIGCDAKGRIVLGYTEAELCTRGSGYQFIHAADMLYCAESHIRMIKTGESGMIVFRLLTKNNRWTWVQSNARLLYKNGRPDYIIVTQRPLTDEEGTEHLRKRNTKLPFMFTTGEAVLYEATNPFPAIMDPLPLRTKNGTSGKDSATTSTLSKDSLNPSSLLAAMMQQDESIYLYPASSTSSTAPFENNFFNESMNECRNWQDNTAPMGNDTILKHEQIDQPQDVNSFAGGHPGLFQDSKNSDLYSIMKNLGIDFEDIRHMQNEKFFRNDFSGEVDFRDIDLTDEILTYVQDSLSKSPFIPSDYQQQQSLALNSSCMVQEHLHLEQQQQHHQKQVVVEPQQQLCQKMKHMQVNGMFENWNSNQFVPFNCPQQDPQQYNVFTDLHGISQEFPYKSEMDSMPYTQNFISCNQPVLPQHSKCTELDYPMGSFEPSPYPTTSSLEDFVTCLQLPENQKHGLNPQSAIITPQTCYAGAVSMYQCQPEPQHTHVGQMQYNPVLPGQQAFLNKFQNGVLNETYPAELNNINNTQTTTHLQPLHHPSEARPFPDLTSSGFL
Chain of Peroxisome proliferator-activated receptor gamma (Homo sapiens) (P37231 whole entry, looked up): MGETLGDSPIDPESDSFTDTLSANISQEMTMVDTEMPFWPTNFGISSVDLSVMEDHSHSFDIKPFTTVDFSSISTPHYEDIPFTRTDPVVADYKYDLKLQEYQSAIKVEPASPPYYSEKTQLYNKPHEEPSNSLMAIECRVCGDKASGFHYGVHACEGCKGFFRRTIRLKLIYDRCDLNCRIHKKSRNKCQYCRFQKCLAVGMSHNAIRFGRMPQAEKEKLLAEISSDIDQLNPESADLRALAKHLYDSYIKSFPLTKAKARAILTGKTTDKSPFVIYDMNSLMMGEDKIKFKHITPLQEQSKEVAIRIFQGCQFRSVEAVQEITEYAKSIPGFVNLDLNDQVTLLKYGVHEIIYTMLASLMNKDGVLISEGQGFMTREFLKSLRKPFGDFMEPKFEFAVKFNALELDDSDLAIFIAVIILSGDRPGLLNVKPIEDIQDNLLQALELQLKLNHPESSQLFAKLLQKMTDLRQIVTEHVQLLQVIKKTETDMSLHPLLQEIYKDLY
Chain of Bile acid receptor (Homo sapiens) (Q96RI1 whole entry, looked up): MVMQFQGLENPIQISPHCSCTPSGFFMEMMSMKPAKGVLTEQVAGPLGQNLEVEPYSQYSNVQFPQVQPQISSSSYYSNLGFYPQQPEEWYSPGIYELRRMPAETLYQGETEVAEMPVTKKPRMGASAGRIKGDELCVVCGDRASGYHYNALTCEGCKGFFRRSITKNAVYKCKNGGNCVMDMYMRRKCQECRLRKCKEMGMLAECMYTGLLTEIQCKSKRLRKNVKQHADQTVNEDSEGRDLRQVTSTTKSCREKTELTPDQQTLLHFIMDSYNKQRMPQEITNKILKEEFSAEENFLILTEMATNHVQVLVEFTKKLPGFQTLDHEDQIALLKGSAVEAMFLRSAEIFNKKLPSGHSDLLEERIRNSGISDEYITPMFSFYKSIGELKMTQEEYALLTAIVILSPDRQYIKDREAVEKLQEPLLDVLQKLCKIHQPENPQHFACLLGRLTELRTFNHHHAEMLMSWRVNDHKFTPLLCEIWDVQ

For the compound `Nc1ccc(C(=O)O)c(O)c1`, the Potency entry in assay [1], in [2], in assay [3], in [4], in assay [5] and in assay [6] was “inactive” each time. Besides, the Potency entry in assay [7], in [8], in assay [9], in [10], in assay [11] and in [12] was “inactive” in each case. Further, the Potency entry in [13], in assay [14], in assay [15], in assay [16] and in assay [17] was “inactive” in each case.

`CCN1C(=O)c2ccccc2C1Nc1ccc(OCCN2CCCCC2)cc1` (stereo not given): the Potency result in assay [1], in [2], in assay [3], in [4], in assay [5] and in [6] was “inactive” each time. The Potency entry in [7], in [8], in [18], in [9], in assay [10] and in [11] was “inactive” each time. Further, the Potency result in assay [19], in assay [13], in [14], in assay [15], in assay [16] and in [17] was “inactive” each time.

On to `C=CC(C)(CCC=C(C)C)OC=O` (stereo not given), for which the Potency entry in assay [1], in assay [2], in assay [3], in [4], in assay [20] and in [5] was “inactive” throughout. The Potency result in assay [7], in assay [18], in assay [10], in [12], in assay [13] and in assay [15] was “inactive” each time. The Potency entry in assay [16] and in assay [17] was “inactive” throughout.

Regarding `OC[C@@H](O)[C@@H](O)CO`, the Potency entry in assay [1], in [2], in assay [3], in assay [4], in assay [5] and in assay [6] was “inactive” each time. In addition, the Potency entry in [7], in assay [8], in assay [18], in assay [9], in [10] and in assay [11] was “inactive” throughout. In addition, the Potency result in assay [12], in assay [13] and in [15] was “inactive” throughout.

In the case of `ClCCl`, the Potency entry in assay [1], in [2], in assay [3], in assay [4], in [20] and in [6] was “inactive” throughout. Besides, the Potency result in assay [7], in assay [8], in assay [18], in [10], in assay [11] and in assay [12] was “inactive” throughout. The Potency entry in assay [15] and in assay [16] was “inactive” throughout.

As to `CC(CCc1ccccc1)NCC(O)c1ccc(O)c(C(N)=O)c1` (stereo not given), the Potency result in [1] is “inactive and 13.7 µM (active)”. In addition, the Potency result in assay [2], in assay [3], in assay [4], in assay [20], in assay [5] and in assay [7] was “inactive” throughout. Also, the Potency result in assay [9], in assay [10], in assay [12], in assay [13], in [14] and in [15] was “inactive” throughout.

Turning to `O=[N+]([O-])c1ccc(O)cc1C(F)(F)F`, the Potency in assay [1] was 68.6 µM (active); in [3], 61.1 µM (active). Moreover, the Potency entry in assay [2], in assay [4], in assay [20], in assay [18], in [10] and in assay [11] was “inactive” each time. Also, the Potency result in assay [12], in assay [13], in assay [14], in [15], in assay [16] and in assay [17] was “inactive” throughout.

Turning to `CCC(COC(=O)CCS)(COC(=O)CCS)COC(=O)CCS`, the Potency result in [1], in assay [2], in [3], in assay [4], in [20] and in assay [5] was “inactive” in each case. Besides, the Potency entry in assay [7], in assay [8], in [10], in assay [11], in assay [12] and in assay [13] was “inactive” throughout. The Potency entry in assay [14], in assay [15], in assay [16] and in assay [17] was “inactive” in each case.

As for `OC[C@H]1O[C@H](O[C@H]2O[C@H](CO)[C@@H](O)[C@H](O)[C@H]2O)[C@H](O)[C@@H](O)[C@@H]1O`, the Potency result in assay [1], in assay [2], in assay [3], in [4], in [20] and in [6] was “inactive” in each case. In addition, the Potency result in assay [7], in assay [8], in assay [9], in assay [19], in assay [13] and in [14] was “inactive” each time. The Potency result in [15] and in assay [16] was “inactive” in each case.
